# Compound activity deposited in PubChem BioAssay by Johns Hopkins Ion Channel Center.
# This is a sample that favours compounds with a hit; in the whole collection about 2.3% have one here.
# CHT block: inhibitors of human choline transporter CHT | High affinity choline transporter 1 (Homo sapiens), Q9GZV3 | CHT-expressing cells, membrane potential dye, choline response; hits give low values | B-score at 10 µM | 0.86% of 310,000 active;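 active = B-score over 3 SD under the library average, and starting fluorescence ratio not unusually high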;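 note: choline stimulus applied at its EC90 after an EC20 pre-addition; B-score computed on integrated fluorescence ratio after choline addition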
# Target sequence (Q9GZV3 whole entry, looked up): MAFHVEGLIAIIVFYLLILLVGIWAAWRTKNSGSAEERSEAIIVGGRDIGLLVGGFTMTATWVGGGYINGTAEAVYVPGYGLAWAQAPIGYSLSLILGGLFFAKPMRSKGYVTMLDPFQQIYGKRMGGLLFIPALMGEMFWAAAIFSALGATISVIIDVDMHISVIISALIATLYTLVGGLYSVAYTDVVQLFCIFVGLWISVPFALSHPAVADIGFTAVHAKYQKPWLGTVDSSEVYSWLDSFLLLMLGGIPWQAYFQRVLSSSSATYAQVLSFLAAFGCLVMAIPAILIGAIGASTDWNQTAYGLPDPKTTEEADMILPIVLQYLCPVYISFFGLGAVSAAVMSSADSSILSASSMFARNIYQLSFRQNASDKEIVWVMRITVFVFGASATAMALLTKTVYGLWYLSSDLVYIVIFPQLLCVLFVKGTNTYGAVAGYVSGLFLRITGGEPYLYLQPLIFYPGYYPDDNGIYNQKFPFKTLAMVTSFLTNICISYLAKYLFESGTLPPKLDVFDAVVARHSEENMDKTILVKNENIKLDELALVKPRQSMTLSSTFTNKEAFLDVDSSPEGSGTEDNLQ
# ANO1 block: TMEM16A chloride channel inhibitors, primary screen, cell-based, HTS | Anoctamin-1 (Mus musculus), Q8BHY3 | HEK293 TMEM16A/YFP iodide influx fluorescence, ionomycin | normalized B-score (activity score, 25-100; higher = stronger inhibition) at 10 µM | 1.2% of 310,000 active | AID 588511, 2011;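 active = ratio plate-corrected score three or more library SD toward inhibition, starting fluorescence score within five deviations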;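 note: score derived from kinetic fluorescence span divided by baseline fluorescence per well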
# CHT allo act: CHT positive allosteric modulators, primary screen, cell-based, membrane potential dye, choline EC20 | B-score at 10 µM | CHT-expressing cells; hits give high values; LV-AA mutant CHT in HEK293 cells | High affinity choline transporter 1 (Homo sapiens), Q9GZV3 | 0.49% of 310,000 active;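 active = initial fluorescence not abnormally high and integrated response B-score, plate-corrected, over 3 SD above library mean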
# ANO1 activ: TMEM16A chloride channel activators or potentiators, primary screen, cell-based, HTS. Anoctamin-1 (Mus musculus), Q8BHY3. HEK293 TMEM16A/YFP-H148Q/I152L, iodide quench fluorescence; hits give low values. B-score at 10 µM. 0.3% of 340,000 active. AID 623877, 2012;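 active = fluorescence-ratio B-score plate-corrected deviation score at least 3 library SD below zero, with starting fluorescence score within 5 deviations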;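 note: channel opened by trigger with iodide after compound preincubation; score built on the fluorescence ratio of max minus min over baseline; more negative score means more quench and so TMEM16A activation or potentiation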
# TMEM16A reconf: TMEM16A chloride channel inhibitors, confirmation, cell-based, re-confirmation; shares compounds with ANO1 block; HEK293 TMEM16A/YFP-H148Q, iodide quench fluorescence; ionomycin added to raise cell calcium; inhibition, % at 10 µM; 39% of 2,300 active; AID 652189, 2013;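 active = mean duplicate percent inhibition, scaled so buffer wells are 0 and the reference blocker 100, over three buffer SD above buffer mean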
# HEK293 Ca mobil: calcium mobilization in TMEM16A/YFP HEK293 cells, confirmation, counter-screen for TMEM16A inhibitor project; 2% of 2,300 active; AID 652231, 2013; Fluo4 calcium mobilization; shares compounds with ANO1 block; calcium response (% of ionomycin), % at 10 µM;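 active = duplicate-averaged calcium signal over 20% of the ionomycin maximum, relative to buffer baseline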;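 note: each well's signal is peak minus trough fluorescence divided by its pre-addition baseline; 0% = buffer wells and 100% = ionomycin wells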
# Parental YFP cnt: iodide YFP quench changes in parental YFP-HEK293, counter-screen for TMEM16A inhibitor project, cell-based; ionomycin; AID 652233, 2013; shares compounds with ANO1 block; 2,300 tested, under 10 active; YFP ratio F(max-min)/F0 at 10 µM;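 active = yellow fluorescent protein signal ratio exceeding the buffer control mean by over 5 SD of those controls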;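 note: ratio is mean of duplicate wells from kinetic YFP trace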
# ClC-1 inh: ClC-1 chloride channel inhibition, selectivity assay for TMEM16A inhibitor project, cell-based, voltage-dependent ClC-1; AID 652236, 2013; shares compounds with ANO1 block; CHO ClC-1-YFP, iodide influx fluorescence quench; iodide control reads 0, buffer control 100; ratio percent, % at 10 µM; 2,300 tested, under 10 active;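 active = duplicate-mean ratio percent above the mean of iodide-only control wells, which defines zero, plus 5 of their SD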;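 note: higher percent means stronger block of ClC-1 iodide influx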
# The depositor's hits bear a star; i = inactive; nt = no result given.
SMILES,CHT block,ANO1 block,CHT allo act,ANO1 activ,TMEM16A reconf,HEK293 Ca mobil,Parental YFP cnt,ClC-1 inh
O=C(Nc1cccc(C(F)(F)F)c1)c1ccc(Cn2cc(Br)cn2)o1,i,100*,i,i,49%*,i,-1.1,-12
Cc1ccc(C)c(S(=O)(=O)C(C#N)c2nc3ccccc3nc2N2CCCC2)c1 (stereo not given),i,i,i,i,i,i,-0.73,-8
CCOC(=O)c1sc(=N)n(-c2ccc(OC)cc2)c1C,i,i,i,i,nt,nt,nt,nt
Cc1ccc(S(=O)(=O)C(C#N)c2nc3ccccc3nc2N2CCN(C)CC2)cc1C (stereo not given),i,i,i,i,nt,nt,nt,nt
COc1cccc(C2=CC(c3cccc(OC)c3OC(F)F)n3nnnc3N2)c1 (stereo not given),i,100*,i,i,i,i,-1,-3
Cc1cccc(-c2cc3nc(C)c(C)c(NCCCn4ccnc4)n3n2)c1,i,i,i,i,nt,nt,nt,nt
Cc1noc(C)c1COC(=O)c1cc(C)n(-c2ccccc2)c1C,i,25*,i,i,22%*,i,-0.99,-12
Cc1cc(NNC(=O)c2cccc(C(F)(F)F)c2)nc2c1c(C)nn2C,i,25*,i,i,i,i,-1.1,-19
Fc1cccc(Cl)c1CSc1nnnn1-c1ccc2c(c1)OCO2,i,25*,i,i,i,i,-0.94,-7
C[N+](C)(CCOc1ccccc1)Cc1ccccc1,nt,nt,nt,i,nt,nt,nt,nt
Cc1ccc(-c2noc(CC(=O)c3ccc([N+](=O)[O-])cc3)n2)cc1,nt,nt,nt,i,nt,nt,nt,nt
CC(Sc1nnc(Nc2ccccc2F)s1)C(=O)NC1CC1 (stereo not given),nt,nt,nt,i,nt,nt,nt,nt
COc1ccc(NS(=O)(=O)c2ccc(OC)c(N(C)S(=O)(=O)c3ccc(Cl)cc3)c2)cc1,i,100*,i,i,i,i,-1.1,-18
CCOC(=O)c1c(NC(=O)CSc2nnc(-c3ccccc3C)n2C)sc(C(C)=O)c1C,i,25*,i,i,i,i,-0.79,-12
CC(C)(C)OC(=O)C[C@H]1C/C=C\C[C@@H](CC(=O)N[C@@H](CO)Cc2ccccc2)C(=O)NC[C@H](c2ccccc2)OC1=O,nt,nt,nt,i,nt,nt,nt,nt
COc1cc2nc(N3CCNCC3)nc(N)c2cc1OC,-8.3*,100*,i,i,i,i,-0.73,-4
CN1C(=O)c2ccccc2NC(=O)[C@]12O[C@@H]2c1cccc(O)c1,i,i,i,i,i,i,-0.55,-8
CC(=O)Nc1ccc(NC(=O)C(C)OC(=O)CN2C(=O)C3CCCCC3C2=O)cc1 (stereo not given),nt,nt,nt,i,nt,nt,nt,nt
CC1(C)C[C@@H]2C[C@@](C)(CN2C(=O)c2cc(COc3cccc(C(F)(F)F)c3)on2)C1,i,25*,i,i,i,i,-1.2,-14
CCOC(=O)c1ccc(NC(=O)C2(c3ccc(OC)cc3)CCCC2)cc1,i,i,i,i,nt,nt,nt,nt
CC1=C([N+](=O)[O-])C(c2ccccc2)C2=C(N1)c1ccccc1C2=O (stereo not given),i,25*,i,i,38%*,i,-1,3
COc1ccc2cc(CN(CC3COCCO3)S(=O)(=O)c3ccccc3)c(=O)[nH]c2c1 (stereo not given),nt,nt,nt,i,nt,nt,nt,nt
O=C(C1CCCCC1)N1CCN(c2ccnc3cc(Cl)ccc23)CC1,i,25*,i,i,18%*,i,-1,-14
CC(=O)c1ccc(OCCCC(=O)Nc2cc(S(=O)(=O)N3CCCCC3)ccc2C)cc1,nt,nt,nt,i,nt,nt,nt,nt
CC(Oc1ccccc1F)C(=O)NNC(=O)CC(C)c1ccccc1 (stereo not given),i,i,i,i,nt,nt,nt,nt
SMILES,CHT block,ANO1 block,CHT allo act,ANO1 activ,TMEM16A reconf,HEK293 Ca mobil,Parental YFP cnt,ClC-1 inh
COc1ccc(NS(=O)(=O)c2ccc3oc(SC(C)C(N)=O)nc3c2)cc1 (stereo not given),i,25*,i,i,i,i,-0.91,-14
CCCCOCCCNc1ncnc2c1[nH]c1ccccc12,i,100*,i,i,56%*,i,-0.8,-29
CC(C)c1ccc(/C=C/C(=O)Nc2ccc(CN3CCOCC3)cc2)cc1,i,100*,i,i,26%*,i,-1.1,6
CC(NC(=O)C1CCC1)c1ccc2c(c1)OCO2 (stereo not given),i,25*,i,i,i,i,-0.89,-5
O=C(Nc1ccc(OC(F)(F)F)cc1)N1CCN(c2ccnc3cc(Cl)ccc23)CC1,i,100*,i,i,i,i,-1.1,-22
COc1ccc(Cc2nc(-c3ccc(-n4cccc4)cc3)no2)cc1,i,i,i,i,nt,nt,nt,nt
COc1ccc(N2CCN(C(=O)CN3C(=O)NC4(CCCCC4C)C3=O)CC2)cc1 (stereo not given),nt,nt,nt,i,nt,nt,nt,nt
CCCc1cc(=O)oc2cc(OC3CCCCC3=O)ccc12 (stereo not given),i,i,i,i,nt,nt,nt,nt
COc1ccc(NC(=O)N2CCCC2)cc1OC,i,25*,i,i,i,i,-1.1,-7
COc1cccc(CN2C(=O)C(C)N(C(=O)c3ccccc3)c3ccccc32)c1 (stereo not given),i,25*,i,i,17%*,i,-0.86,-14
COC(=O)c1c(NC(=O)c2ccc(OC(C)C)cc2)sc2c1CC(C)(C)NC2(C)C,i,100*,i,i,i,i,-0.9,-7
O=C(CSc1ncnc2c1oc1ccccc12)N1CCCc2ccccc21,i,100*,i,i,28%*,i,-0.8,-8
O=C(c1ccc(C(F)(F)F)cc1)N1CCC(=O)N(C(COCc2ccc(C(F)(F)F)cc2)Cc2ccccc2)CC1 (stereo not given),i,i,i,i,nt,nt,nt,nt
CCc1ccccc1NC(=O)CCS(=O)(=O)c1ccc(Br)cc1,i,i,i,i,i,i,-0.97,-6
